Compound activity: PubChem, several laboratories
CYP2C9 inhib: inhibitors of human CYP2C9; P11712; CYP2C9 Supersomes, luciferin-H conversion, luminescence; inhibition, % at 5 µM; 20% of 96,000 active; AID 777;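 active = blocking of liver enzyme CYP2C9 beyond about 50% at 5 µM, limit read from the data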
PostGolgi yeast: growth inhibition of a yeast mutant, post-Golgi transport screen; post-Golgi transport phenotypic cell assay; inhibition, % at 10 µM; 0.9% of 98,000 active;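 note: yeast cells grown in 1536-well plates; yeast grown about 18 h at 30C before absorbance read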
CYP2C9 act: activators of human CYP2C9; recombinant CYP2C9, luciferin-H conversion, luminescence; active compounds read high; factor 1 = untreated enzyme, 0 = blocked; activation factor at 5 µM; 1.4% of 96,000 active; AID 1024;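 active = activation factor of 2 or more for CYP2C9 at a 5 µM dose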;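 note: 0 = sulfaphenazole-blocked wells and 1 = vehicle-only wells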
CYP2C19 activ: increases human CYP2C19 enzyme activity | P33261 | recombinant CYP2C19, luciferin-H EGE luminescence; active compounds read high; 0 = fully inhibited enzyme, 1 = untreated enzyme | activation factor at 5 µM | 96,000 tested, under 10 active | AID 1025;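 active = activation factor of at least 2 at 5 µM in the primary screen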;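 note: 0 = wells with 2.5 mM tranylcypromine and 1 = vehicle-only wells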
Target sequence (P33261 whole entry, looked up): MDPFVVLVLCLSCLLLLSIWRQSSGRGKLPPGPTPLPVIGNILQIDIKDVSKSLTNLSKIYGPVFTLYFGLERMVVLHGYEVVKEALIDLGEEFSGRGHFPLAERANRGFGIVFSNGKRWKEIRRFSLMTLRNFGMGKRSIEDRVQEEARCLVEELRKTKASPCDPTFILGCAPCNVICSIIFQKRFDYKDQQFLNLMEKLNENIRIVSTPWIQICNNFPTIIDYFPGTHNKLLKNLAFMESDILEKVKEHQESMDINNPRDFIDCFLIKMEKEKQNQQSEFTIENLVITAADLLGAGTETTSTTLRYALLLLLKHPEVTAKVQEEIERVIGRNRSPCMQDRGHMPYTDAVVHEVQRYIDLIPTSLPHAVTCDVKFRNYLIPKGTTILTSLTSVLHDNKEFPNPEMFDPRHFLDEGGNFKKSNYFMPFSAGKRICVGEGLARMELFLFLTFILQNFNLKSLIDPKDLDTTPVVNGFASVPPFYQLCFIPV
PostGolgi ctrl: growth of the yeast control strain, post-Golgi counter-screen; inhibition, % at 10 µM; efflux-deficient yeast background strain, growth absorbance A615, 16 h; 5% of 98,000 active
CYP2C19 inh: inhibitors of human CYP2C19 | inhibition, % at 5 µM | CYP2C19 Supersomes, luciferin-H EGE luminescence, 30 min | 21% of 96,000 active | P33261;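 active = CYP2C19 inhibition above a set limit at 5 µM in the primary screen, cut at about 50% in these data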;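 note: plate controls were negative control wells for no effect and 2.5 mM tranylcypromine positive control for full effect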
The depositor's hits bear a star. This is a sample that favours compounds with a hit; in the whole collection about 32% have one here. Cut-off read from the data, not from the text of the source, unless noted: active = inhibition above about 30%; inactive = the rest.

Screening CCCCn1c(O)c(C(C)=NC(Cc2c[nH]c3ccccc23)C(=O)OC)c(=O)[nH]c1=O (stereo not drawn) returned CYP2C9 inhib 97.3*, PostGolgi yeast -6.4, CYP2C9 act 0, CYP2C19 activ 0, PostGolgi ctrl 1.6 and CYP2C19 inh 95.3*.
`C=Cn1ccnc1P(=S)(c1nccn1C=C)C1CCCCC1` gave CYP2C9 inhib 14.7, PostGolgi yeast 15.1, CYP2C9 act 0.9, CYP2C19 activ 0.3, PostGolgi ctrl 10.9 and CYP2C19 inh 70.3*.
Cc1sc2nc(COC(=O)Cc3ccccc3)[nH]c(=O)c2c1C was read as CYP2C9 inhib 60.5*, PostGolgi yeast 1.6, CYP2C9 act 0.4, CYP2C19 activ 0.6, PostGolgi ctrl 8.4 and CYP2C19 inh 40.4.
`C=CCOC(=O)C1=C(C)OC(N)=C(C#N)C12C(=O)N(CN1CCOCC1)c1ccccc12` (stereo not drawn) gave CYP2C9 inhib -7.6, PostGolgi yeast -4.7, CYP2C9 act 1.1, CYP2C19 activ 0.9, PostGolgi ctrl -7.3 and CYP2C19 inh 6.9.
`OC1(c2ccc(F)cc2)CC2CCC(C1)N2Cc1nnnn1C1CCCC1` (stereo not drawn) gave CYP2C9 inhib 81.1*, PostGolgi yeast -5.3, CYP2C9 act 0.2, CYP2C19 activ 0.1, PostGolgi ctrl -6.0 and CYP2C19 inh 87.7*.
O=C(Nc1ccc(Cl)cc1C(=O)c1ccccc1)c1ccccc1 was read as CYP2C9 inhib 4.4, PostGolgi yeast 4.8, CYP2C9 act 1, CYP2C19 activ 1, PostGolgi ctrl 13.3 and CYP2C19 inh 2.3.
For Cc1ccccc1Cc1c(C)nc2nc(SCC(=O)N3CCC4(CC3)OCCO4)nn2c1C the results were CYP2C9 inhib 89.3*, PostGolgi yeast -2.4, CYP2C9 act 0.1, CYP2C19 activ 0.5, PostGolgi ctrl 3.9 and CYP2C19 inh 47.1.
For COc1ccc2c(c1)c(C(=O)O)c(C)n2CC(C)C the results were CYP2C9 inhib 6.3, PostGolgi yeast -2.1, CYP2C9 act 0.9, CYP2C19 activ 0.2, PostGolgi ctrl 1.1 and CYP2C19 inh 84.7*.
O=C1NCN(c2ccccc2)C12CCNCC2 was read as CYP2C9 inhib -5.9, PostGolgi yeast -5.4, CYP2C9 act 1.1, CYP2C19 activ 0.1, PostGolgi ctrl 0.3 and CYP2C19 inh 89.1*.
CC(C)C12CN3CC(C(C)C)(CN(C1)C3c1cccnc1)C2=O (stereo not drawn) was read as CYP2C9 inhib 1.4, PostGolgi yeast 2.1, CYP2C9 act 1, CYP2C19 activ 0.5, PostGolgi ctrl 3.8 and CYP2C19 inh 48.5.
Clc1ccc(-c2nc3ccc(Cl)cn3c2CN2CCOCC2)cc1 was read as CYP2C9 inhib 63.6*, PostGolgi yeast -2.1, CYP2C9 act 0.4, CYP2C19 activ 0.2, PostGolgi ctrl 12.6 and CYP2C19 inh 76.8*.
For O=C(C1CCN(S(=O)(=O)c2ccccc2)CC1)N1CCC2(CC1)OCCO2 the results were CYP2C9 inhib 11.3, PostGolgi yeast 5.3, CYP2C9 act 0.9, CYP2C19 activ 0.9, PostGolgi ctrl 1.5 and CYP2C19 inh 5.5.
COC(=O)CCCNC(=O)CN1CC(c2ccccc2)CC1=O (stereo not drawn) was read as CYP2C9 inhib -7.0, PostGolgi yeast 1.0, CYP2C9 act 1.1, CYP2C19 activ 1.2, PostGolgi ctrl 8.3 and CYP2C19 inh -19.5.
For CCCCc1nc2ccccc2c(=O)n1-c1ccc(Cl)cc1[N+](=O)[O-] the results were CYP2C9 inhib -4.3, PostGolgi yeast 3.0, CYP2C9 act 1, CYP2C19 activ 1, PostGolgi ctrl -0.1 and CYP2C19 inh 4.3.
`COc1cccc(C2=NOC(C(=O)N3CCC4(CC3)OCCO4)C2)c1` (stereo not drawn) gave CYP2C9 inhib -1.5, PostGolgi yeast -3.7, CYP2C9 act 1, CYP2C19 activ 0.3, PostGolgi ctrl 6.0 and CYP2C19 inh 67.0*.
For CC(=NCCN1CCCCC1)c1c(O)n(Cc2ccccc2)c(=O)[nH]c1=O the results were CYP2C9 inhib -9.8, PostGolgi yeast 3.4, CYP2C9 act 1.1, CYP2C19 activ 1.2, PostGolgi ctrl 3.1 and CYP2C19 inh -18.7.
Screening Fc1ccc2c(c1)nnn2C1CCN(Cc2ccccc2)CC1 returned CYP2C9 inhib 26.3, PostGolgi yeast 25.2, CYP2C9 act 0.7, CYP2C19 activ 0.7, PostGolgi ctrl -4.7 and CYP2C19 inh 33.0.
For CCCCCCOc1ccc(CN2CCN(CCO)CC2)cc1 the results were CYP2C9 inhib 2.5, PostGolgi yeast 89.1*, CYP2C9 act 1, CYP2C19 activ 0.9, PostGolgi ctrl 31.4* and CYP2C19 inh 10.5.
For O=C(C1CC(c2ccc(Cl)c(Cl)c2)=NO1)N1CCC2(CC1)OCCO2 (stereo not drawn) the results were CYP2C9 inhib -84.2, PostGolgi yeast 0.3, CYP2C9 act 1.8, CYP2C19 activ 0, PostGolgi ctrl 4.9 and CYP2C19 inh 95.7*.
